From PubChem BioAssay
In the library only some 8% were active in any assay of this set; here they are far more common.
LASV entry inh: inhibitors of Lassa virus binding or entry into cells; Lassa virus pseudotyped entry inhibition, cell-based qHTS; Potency, µM (series often up to 49.2 µM), hits mostly inhibitors; actives 4.1% (n = 18,000); AID 720533
MARV entry inh: blocks Marburg virus binding or cell entry; Marburg virus pseudotype entry/binding inhibition, cell-based; Potency, µM (top dose mostly 49.2 µM), hits mostly inhibitors; actives 6.5% (n = 18,000)
Hits are given with their value; . = inactive; ? = inconclusive; / = no result shown; ! = a repeat was not active; [ ] = another dose, or the depositor's remark. The call rests on the fitted dose curve; tested in HEK293 cells.

SMILES | LASV entry inh | MARV entry inh
CC[C@H](c1ccc(O)cc1)[C@@H](CC)c1ccc(O)cc1 | ? | .
Cc1c(C(=O)NCC2(N3CCOCC3)CCCCCC2)cnn1-c1nccc(-c2ccccc2F)n1 | . | 11.2µM
CCN(CC)CCOc1ccc(C(O)(Cc2ccc(Cl)cc2)c2ccc(C)cc2)cc1 (centres undefined) | 25µM | 3.5µM
O=C(O)c1cc(O)c2c(c1)[O][Bi][O]2 | . | .
Cc1ccc2c(-c3ccnc(Nc4ccc5c(c4)OCCO5)n3)c(-c3ccc(C(F)(F)F)cc3)nn2n1 | / | 16µM
Cc1ccc2[nH]c(O)c(N=Nc3ccc(S(N)(=O)=O)cc3)c2c1 | ? | .
O[C@@H]1CO[C@@H](C=Cc2ccccc2)[C@H]1OCc1cccc(Br)c1 | / | .[8.59 µM]
CN(C)CCCN1c2ccccc2Sc2ccccc21 | ? | 7.1µM
Brc1c(Br)c(Br)c2[nH]cnc2c1Br | . | .
Cc1ccc(CN2C[C@H](Sc3ccccn3)C[C@H]2C(=O)Nc2ccc3sc(C)nc3c2)cc1 | . | ?
CCC(OC(C)=O)C(CC(C)NC)(c1ccccc1)c1ccccc1 (centres undefined) | 39.8µM | 7.94µM
COC(=O)NC(C=Cc1ccccc1)C(C(C)=O)C(=O)OC (centres undefined) | .[8.59 µM] | ?
OCc1ccc(Cl)cc1Cl | . | .
CCN1CCC(C(=O)Nc2n[nH]c3nnc(-c4cccc(F)c4F)cc23)CC1 | / | .
O=C(Cc1ccc(Cl)c(Cl)c1)N1CCCCC1CN1CCCC1 (centres undefined) | ? | 7.9µM
COC(=O)C1=C(C)N(CC2CC2)C(N(C)Cc2ccc(OC)cc2)=NC1c1ccccc1 (centres undefined) | .[8.59 µM] | .[8.59 µM]
Cc1ccc(C(=O)Nc2ccc(S(=O)(=O)O)c3cc(S(=O)(=O)O)cc(S(=O)(=O)O)c23)cc1NC(=O)c1cccc(NC(=O)Nc2cccc(C(=O)Nc3cc(C(=O)Nc4ccc(S(=O)(=O)O)c5cc(S(=O)(=O)O)cc(S(=O)(=O)O)c45)ccc3C)c2)c1 | . | 3.1µM!
CCN1CCC[C@H]1CNC(=O)c1c(O)c(Cl)cc(Cl)c1OC | . | .
OC(c1ccccc1)(c1ccccc1)C1CCNCC1 | . | .
O=C(OC[C@H]1O[C@@H](OC(=O)c2cc(O)c(O)c(OC(=O)c3cc(O)c(O)c(O)c3)c2)[C@H](OC(=O)c2cc(O)c(O)c(OC(=O)c3cc(O)c(O)c(O)c3)c2)[C@@H](OC(=O)c2cc(O)c(O)c(OC(=O)c3cc(O)c(O)c(O)c3)c2)[C@@H]1OC(=O)c1cc(O)c(O)c(OC(=O)c2cc(O)c(O)c(O)c2)c1)c1cc(O)c(O)c(OC(=O)c2cc(O)c(O)c(O)c2)c1 | 10µM | 0.35µM
CCOc1ccc2nc3cc(N)ccc3c(N)c2c1 | . | .
O=C(c1ccc(N2CCC(NCCCn3ncc4ccccc43)CC2)cc1)N1CCc2ccccc2C1 | ? | 20µM
O=C1C(=O)c2ncccc2-c2cccnc21 | 2.5µM | ?
O=C(O)c1cccnc1Nc1cccc(C(F)(F)F)c1 | . | .
C[C@@H]1[C@H](O)[C@@H](C)/C=C/C=C/CC/C=C/C=C/C=C/C=C/[C@H](O[C@H]2O[C@@H](C)[C@H](O)[C@@H](N)[C@H]2O)CC2O[C@](O)(C[C@@H](O)[C@H](O)CC[C@@H](O)C[C@@H](O)C[C@@H](O)CC(=O)O[C@H]1C)C[C@H](O)[C@H]2C(=O)O | . | .
SMILES | LASV entry inh | MARV entry inh
Nc1ccc(O)c([N+](=O)[O-])c1 | . | .
COC1=C[C@H](C(=O)NCCNC(C)=O)[C@@]2(C)Cc3ccccc3[C@@H]2CC1=O | / | .[8.59 µM]
C=C1CC[C@H](O)C/C1=C/C=C1\CCC[C@]2(C)[C@@H]([C@H](C)CCCC(C)C)CC[C@@H]12 | ? | .
Cc1ncc2c(c1CNC(=O)c1ccccc1F)CCN(C(=O)c1ccc3c(c1)OCCO3)C2 | ? | .
CO[C@@H]1c2ccccc2[C@H]2C(C(=O)O)c3c(n(C)c4ccccc34)[C@H]2[C@H]1C (some centres undefined) | .[8.59 µM] | .[8.59 µM]
CC(C)(C)c1ccc([C@@H](O)CCCN2CCC(C(O)(c3ccccc3)c3ccccc3)CC2)cc1 | 6.31µM | ?
O=C(CCC1CCN(Cc2ccccc2)CC1)c1ccc2c(c1)NCCCC2 | ? | 14.1µM
COc1ccc(C(=O)N(Cc2cc3cccc(C)c3nc2N(C)C)CC2CCCO2)cc1 (centres undefined) | . | .
CN1CCN(C2=Nc3cc(F)ccc3Cc3ccccc32)CC1 | . | ?
COc1ccc(C(OCCN2CCC[C@@H](C(=O)O)C2)(c2ccc(OC)cc2)c2ccc(OC)cc2)cc1 | 6.3µM | .
O=C(Nc1n[nH]c2nc(-c3ccco3)ccc12)C1CC1 | / | .
CCOC(=O)NN=C1C[C@@H](O)[C@@H](O)[C@@H]2[C@H]3C(=O)N(Cc4ccc5c(c4)OCO5)C(=O)[C@@H]3CC[C@H]12 | .[8.59 µM] | .[8.59 µM]
COc1ccc(COCC[C@@H]2C[C@@H]3C=CCOP(=O)(O2)O3)cc1 | . | .
COC(=O)C1=C(C(=O)OC)[C@@H]2N(C)c3ccccc3[C@@]23CCC(=O)N(CCCOC(C)C)C3=N1 | .[8.59 µM] | .[8.59 µM]
CCCCCCN1C[C@H](O)[C@@H](n2cc(-c3ccc(F)cc3)nn2)C[C@H]1c1ccccc1 | . | ?
CCCC1O[C@@H]2C[C@H]3[C@@H]4CCC5=CC(=O)C=C[C@]5(C)[C@H]4[C@@H](O)C[C@]3(C)[C@]2(C(=O)CO)O1 (some centres undefined) | . | .
N#Cc1ccc2c(c1)C[C@]1(CCCCN3C(=O)c4ccccc4C3=O)Oc3c(c(=O)oc4ccccc34)[C@H]2O1 | .[8.59 µM] | ?
COc1cc(NC(C)CCCN)c2ncccc2c1 (centres undefined) | . | ?
CC12CCC3c4ccc(O)cc4CCC3C1CCC2O (centres undefined) | ? | .
O=S(=O)(N[C@@H](CO)Cc1ccccc1)c1cc(Cl)ccc1F | . | .
C=C1CC[C@H](O)CC1=C/C=C1\CCC[C@]2(C)[C@@H]([C@H](C)CCCC(C)(C)O)CC[C@@H]12 | 13µM | .
COC/C=C/C1=CC2=CC(=O)C(C)(OC(=O)c3cnc4ccccc4n3)C(=O)C2=CO1 (centres undefined) | 5.6µM | .
Cc1ccc(-c2ccc(C(=O)NCc3ccc(Cl)cc3)o2)c2ccccc12 | ? | .
COc1ccc(C(OCCN2CCC[C@H](C(=O)O)C2)(c2ccc(OC)cc2)c2ccc(OC)cc2)cc1 | 4.5µM | .
C[C@@]12CCC=C[C@H]1[C@H](c1ccccc1Br)N(Cc1ccccc1)C2=O | . | 20µM
SMILES | LASV entry inh | MARV entry inh
CCN1C(=NCCc2ccc(Br)cc2)NC(c2ccccc2)C(C(=O)OC)=C1C (centres undefined) | .[8.59 µM] | ?
CN1CCN(C2=Nc3cc(Cl)ccc3Nc3ccccc32)CC1 | 8.9µM! | 10µM
CN(C)CCOC1=Cc2ccccc2Sc2ccc(Cl)cc21 | ? | 13µM
COC(=O)CC=C[C@H](C)[C@H](Cc1ccccc1Br)OC | .[8.59 µM] | .[8.59 µM]
O=C1CCCC2=C1[C@H]1O[C@](CCCCN3C(=O)c4ccccc4C3=O)(Cc3ccccc31)O2 | .[8.59 µM] | .[8.59 µM]
OCCc1ccccc1 | . | .
Fc1ccc(-c2ncn(CCCN3CCOCC3)c2-c2ccncc2)cc1 | . | .
